Data from PubChem BioAssay (NCATS).
Inconclusive results are not listed. Where a call stands in place of a potency, no number is given. Active and inactive are the calls of the source. The call rests on the fitted dose curve; in most records, active means well fitted cell-killing curve with a large enough effect; inconclusive means small, poorly fitted or top-dose-only effect; inactive means flat fitted curve, though single readings scatter.

Experiment: qHTS of pediatric cancer cell lines to identify multiple opportunities for drug repurposing: Confirmatory screen for SK-N-SH cells (AID 1347129);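 further: cells exposed to compound for 48 h before viability read; nearly all actives have a fitted effect of over 60% in size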
Settings: SK-N-SH neuroblastoma cell viability; series mostly up to 46.1 µM
From the text: Drug repurposing or repositioning has been offered as a strategy for drug development in oncology programs. This approach has special potential for childhood cancers and other rare or orphan diseases, where the expected return on new drug development has been a disincentive to pharmaceuticals.
In this project we exploit the poly-pharmacology of drugs to discover new indications via phenotypic screening of a panel of 19 well-characterized cell lines derived from solid tumors seen in children and adolescents. The goal is to identify approved drugs with previously unrecognized anticancer properties that has the potential to reveal new mechanisms and biological processes involved in carcinogenesis or drug resistance. We employed a titration-based paradigm (quantitative high-throughput screening or qHTS), where all compounds were tested at multiple concentrations for their effect on cell viability. Concentration-response curves (CRCs) were derived directly from the primary screen, and both potency and efficacy values were used to identify compounds with robust bioactivity profiles. We screened the NIH Chemical Genomics Center (NCGC) Pharmaceutical Collection (NPC) and Mechanism Interrogation Plate (MIPE) small molecule collections of approved and investigational compounds against these cell lines; and measured metabolically active cells after 48 hours of compound treatment as a proxy for cell viability.
Assay Submitter: Nathalia J. Martinez, National Center for Advancing Translational Sciences, National Institutes of Health, Rockville, MD, USA; email: natalia.martinez@nih.gov
[1] Shen, M et al. Quantitative high-throughput phenotypic screening of pediatric cancer cell lines identifies multiple opportunities for drug repurposing. Oncotarget 2017 Dec 19;9(4):4758-4772. PMID 29435139.
The cells were obtained from University of North Carolina (UNC), Pediatric Preclinical Testing Program (PPT), and Coriell Institute (CI).
qHTS cell viability assay:
Cells were assayed in growth media at a density of 500-1,000 cells/well. Five microliters of cells were dispensed into 1,536-well, white, solid-bottom, TC-treated plates (Greiner Bio One) using a multidrop dispenser and incubated at 37 degrees C, 5% CO2, under a humidified atmosphere for 5 hours. Twenty-three nanoliters of compounds and controls (neutral control DMSO or positive control bortezomib at final concentration of 2.3 µM) were subsequently transferred by Kalypsys pintool. For primary screens, the MIPE collection was tested at 11-point dilutions (final concentrations range from 0.78 nM to 46 µM) and the NPC collection at 8-point dilutions (final concentrations range from 0.59 nM to 46 µM). Compounds tested in follow-up screens were assayed at 11-point dilutions. Cells were incubated for 48 hours, followed by addition of 3 µL of CellTiter-Glo (Promega). After a 15 min incubation at room temperature, samples were analyzed for luminescence intensity using a ViewLux High-throughput CCD imager equipped with clear filters.
Potency means the concentration at half of the fitted maximal effect.

Row | SMILES | Potency
1 | C#Cc1cccc(Nc2ncnc3cc(OCCOC)c(OCCOC)cc23)c1 | inactive
2 | COc1ccc(-c2ccc3c(N4CCOCC4)nc(N4C[C@@H](C)O[C@@H](C)C4)nc3n2)cc1CO | 8.33 µM (active)
3 | CCC(C)n1ncn(-c2ccc(N3CCN(c4ccc(OC[C@H]5CO[C@](Cn6cncn6)(c6ccc(Cl)cc6Cl)O5)cc4)CC3)cc2)c1=O (stereo partly specified) | 14.8 µM (active)
4 | COc1cccc2cc(-c3nc(C4CCC(C(=O)O)CC4)n4ncnc(N)c34)[nH]c12 (stereo unspecified) | 10.5 µM (active)
5 | Cc1c(CN2CCN(C(=O)C(C)C)CC2)sc2c(N3CCOCC3)nc(-c3cnc(N)nc3)nc12 | 1.05 µM (active)
6 | COc1cc2nccc(Oc3ccc(NC(=O)NC4CC4)c(Cl)c3)c2cc1C(N)=O | inactive
7 | NC(=O)c1ccc(I)c([N+](=O)[O-])c1 | 55.4 µM (active)
8 | CCC(C)(C)C(=O)O[C@H]1C[C@@H](C)C=C2C=C[C@H](C)[C@H](CC[C@@H]3C[C@@H](O)CC(=O)O3)[C@H]21 | 5.26 µM (active)
9 | CC(C=CC1=C(C)CCCC1(C)C)=CC=CC(C)=CC(=O)O | inactive
10 | Nc1nc2c(ncn2COCCO)c(=O)[nH]1 | inactive
11 | Cc1oncc1C(=O)Nc1ccc(C(F)(F)F)cc1 | inactive
12 | C[C@]1(c2nc3c(C(N)=O)cccc3[nH]2)CCCN1 | inactive
13 | O=NN(CCCl)C(=O)NCCCl | inactive
14 | CCOc1ccn(-c2ccc(F)cc2)c(=O)c1C(=O)Nc1ccc(Oc2ccnc(N)c2Cl)c(F)c1 | inactive
15 | CN1CCN(CCCN2c3ccccc3Sc3ccc(C(F)(F)F)cc32)CC1 | 16.6 µM (active)
16 | NC(N)=NC(=O)c1nc(Cl)c(N)nc1N | inactive

Row | SMILES | Potency
17 | Cc1cn[nH]c1 | inactive
18 | CS(=O)(=O)c1ccc(C(=O)Nc2ccc(Cl)c(-c3ccccn3)c2)c(Cl)c1 | inactive
19 | Nc1nc2[nH]cc(CCc3ccc(C(=O)N[C@@H](CCC(=O)O)C(=O)O)cc3)c2c(=O)[nH]1 | inactive
20 | OC[C@H](Cc1ccccc1)Nc1nc(Oc2ccc3c(c2)CCC3)nc2c1ncn2Cc1ccc(-c2ccccc2)cc1 | inactive
21 | Oc1cccc(-c2nc(N3CCOCC3)c3oc4ncccc4c3n2)c1 | 4.18 µM (active)
22 | CO[C@@H]1[C@H](N(C)C(=O)c2ccccc2)C[C@H]2O[C@]1(C)n1c3ccccc3c3c4c(c5c6ccccc6n2c5c31)C(=O)NC4 | inactive
23 | O=C(c1cc(Cc2n[nH]c(=O)c3ccccc23)ccc1F)N1CCN(C(=O)C2CC2)CC1 | 14.8 µM (active)
24 | Nc1nc2ccc(OC(F)(F)F)cc2s1 | inactive
25 | COc1ccc(-c2oc3cc(OC)ccc3c2C(=O)c2ccc(C#N)cc2)cc1 | inactive
26 | Cc1c(C)c2c(c(C)c1O)CCC(C)(COc1ccc(CC3SC(=O)NC3=O)cc1)O2 (stereo unspecified) | inactive
27 | CCOc1cc(N2CCC(O)CC2)ccc1Nc1ncc2c(n1)N(C)c1ccccc1C(=O)N2C | 7.43 µM (active)
28 | NCCCC(N)(C(=O)O)C(F)F (stereo unspecified) | inactive
29 | CCCS(=O)(=O)Nc1ccc(F)c(C(=O)c2c[nH]c3ncc(-c4ccc(Cl)cc4)cc23)c1F | inactive
30 | CCN(CC)CCCC(C)Nc1ccnc2cc(Cl)ccc12 (stereo unspecified) | inactive
31 | COc1ccc(-c2ccc3c(N4CCOC[C@H]4C)nc(N4CCOC[C@H]4C)nc3n2)cc1CO | 0.526 µM (active)
